From PubChem BioAssay (NCI)
This is part of a sample that, as a whole, favours compounds with a hit. Of some 79,000 tested, about 15% had one in any assay. Unmarked numbers belong to inactive results. Activity calls are given as the source filed them. Rule as the data show it: active = growth inhibition above about 70%; inactive = the rest.

Assays:
[1] = NCI Yeast Anticancer Drug Screen. Data for the rad50 strain (AID 155);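 also: 0% = growth of vehicle-only cultures of the same strain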; conditions: S. cerevisiae rad50 strain growth inhibition, active compounds read high
How it was run: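 Genetically altered yeast (DNA repair pathway); compound treatment; growth inhibition vs vehicle ctrl.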

[2] = NCI Yeast Anticancer Drug Screen. Data for the mec2-1 strain (AID 157); conditions: S. cerevisiae mec2-1 strain, active compounds read high
How it was run: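 Using mec2-1 yeast: add compound, measure growth, express inhibition versus vehicle-treated cultures.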

[3] = NCI Yeast Anticancer Drug Screen. Data for the sgs1 mgt1 strain (AID 161);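 also: 0% = growth of cultures given vehicle only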; conditions: S. cerevisiae sgs1 mgt1 strain, active compounds read high
How it was run: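 Percent growth inhibition was derived by comparing compound-exposed mutant yeast with vehicle-exposed cultures. The strain carries alterations in DNA damage repair.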

[4] = NCI Yeast Anticancer Drug Screen. Data for the cln2 rad14 strain (AID 165);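 also: 0% = growth equal to vehicle treated cultures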; conditions: S. cerevisiae cln2 rad14 strain, active compounds read high
How it was run: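 Yeast strain cln2 rad14, bearing defects in cell cycle control and DNA repair, serves as the test system; values reflect growth inhibition compared with vehicle.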

[5] = NCI Yeast Anticancer Drug Screen. Data for the bub3 strain (AID 167); conditions: S. cerevisiae bub3 mutant strain, active compounds read high
How it was run: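 Yeast carrying a defined mutation is treated with each compound, and growth is compared with that of vehicle-exposed cells to give inhibition.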

[6] = NCI Yeast Anticancer Drug Screen. Data for the mlh1 rad18 strain (AID 175); conditions: S. cerevisiae mlh1 rad18 strain growth inhibition, active compounds read high
How it was run: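 Steps: expose repair-defective yeast to compound; measure growth; express inhibition against vehicle-treated controls.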

[7] = at 5.0 µM (retest, dose inferred, filed as 0.5)
[8] = at 50.0 µM (retest, dose inferred, filed as 5.0)

SMILES	growth inhibition [1, 7]	growth inhibition [1, 8]	growth inhibition ([1]; at 50.0 µM)	growth inhibition [2, 7]	growth inhibition [2, 8]	growth inhibition ([2]; at 50.0 µM)	growth inhibition [3, 7]	growth inhibition [3, 8]	growth inhibition ([3]; at 50.0 µM)	growth inhibition [4, 7]	growth inhibition [4, 8]	growth inhibition ([4]; at 50.0 µM)	growth inhibition [5, 7]	growth inhibition [5, 8]	growth inhibition ([5]; at 50.0 µM)	growth inhibition [6, 7]	growth inhibition [6, 8]	growth inhibition ([6]; at 50.0 µM)
CN(C)C(=O)c1cc(Cl)cc(-c2ccccc2)c1O	1%	67%	40.5%	1%	74% (active)	32.1%	-1%	68%	46.1%	-5%	38%	-6.75%	1%	86% (active)	60.2%	1%	93% (active)	78.8% (active)
COc1c(O)cc2c(c1O)C(=O)C1=C(CCCC1)C2=O	-4%	63%	47.1%	2%	49%	22.2%	4%	88% (active)	62.1%	-5%	22%	38.9%	11%	80% (active)	65%	2%	70% (active)	21.3%
CC(=O)OC1C2C3C(C=CC2[C@H]1OC(C)=O)C1C3C=CC2C1C(OC(C)=O)[C@@H]2OC(C)=O (stereo not given in full)	3%	14%	18.4%	-1%	21%	11.8%	-173%	11%	5.2%	-2%	13%	14.3%	-2%	4%	-1.9%	12%	30%	12.9%
CN(C)C(=O)c1cc(Br)cc(-c2ccccc2)c1O	4%	77% (active)	55.1%	0%	84% (active)	73% (active)	3%	86% (active)	75.8% (active)	2%	63%	38.6%	1%	88% (active)	87.5% (active)	-4%	92% (active)	51.8%
C=C1CC/C=C(/C(=O)O)CC[C@H]2[C@@H]1CC2(C)C	-5%	58%	63.6%	4%	71% (active)	60.1%	3%	68%	57.4%	-6%	50%	53.6%	0%	78% (active)	69.5%	-1%	74% (active)	53.2%
O=[N+]([O-])CCc1ccco1	3%	0%	74.8% (active)	1%	-1%	73.2% (active)	2%	2%	47.4%	3%	0%	56.2%	4%	-4%	95.2% (active)	0%	-1%	44.1%
Cc1c2ccccc2cc2c1ccc1cccc(F)c12	4%	90% (active)	84.4% (active)	11%	95% (active)	48%	1%	87% (active)	80.7% (active)	8%	93% (active)	23.9%	4%	91% (active)	79% (active)	10%	92% (active)	59.1%
C=C(Br)COc1ccc2c(C)cc(=O)oc2c1	38%	39%	67.5%	35%	32%	25.7%	42%	47%	75.2% (active)	38%	32%	36%	45%	43%	68.8%	49%	51%	49.8%
COc1ccc(/C=C/C(C(=O)O)C(=O)O)cc1	19%	65%	82.7% (active)	-20%	84% (active)	76% (active)	6%	59%	76% (active)	37%	47%	44.4%	14%	88% (active)	82.5% (active)	-4%	89% (active)	78% (active)
CCc1ccc(N(C(C)=O)C2=C(Cl)C(=O)c3ccccc3C2=O)cc1	99% (active)	99% (active)	98.4% (active)	100% (active)	99% (active)	91% (active)	100% (active)	100% (active)	99.2% (active)	99% (active)	99% (active)	77% (active)	99% (active)	100% (active)	67.9%	100% (active)	99% (active)	98.7% (active)
